Compound activity from PubChem BioAssay.
Rows were chosen to be rich in hits. Some 22% of all compounds tested hit in one or more screens of this group.
Shiga toxin inh: blocks Shiga toxin action in Vero cells; Vero cells, Shiga toxin protein synthesis inhibition reporter; inhibition, % at 38.7 µM; 290,000 compounds, 9.2% hits; AID 2315; in the data active = inhibition mostly above about 28%, no sharp cut-off; inactive = mostly below about 43%; also: 0% is about no effect
CHX counter: counter-screen hit for Shiga toxin inhibitors, cycloheximide | cell reporter, cycloheximide protein synthesis inhibition counterscreen | 300,000 compounds, 12% hits | max response, %; in the data active = max response mostly above about 13%, no sharp cut-off; inactive = mostly below about 14%; also: read at 38.3 µM for the half of the compounds with a filed dose; 0% is about no effect
LmPK inhibitor: blocks Leishmania mexicana pyruvate kinase activity. Q27686. purified LmPK, Kinase-Glo ATP luminescence, 1 h. Potency, µM (series often up to 57.5 µM), for the others: top-dose activity change, negative = inhibition, hits mostly inhibitors. 290,000 compounds, 0.37% hits. AID 1721; also: potency is read from the fitted curve at half-maximal effect; % is scaled to controls: 0 for no effect and ±100 for the full control effect
Target sequence (Q27686 whole entry, looked up): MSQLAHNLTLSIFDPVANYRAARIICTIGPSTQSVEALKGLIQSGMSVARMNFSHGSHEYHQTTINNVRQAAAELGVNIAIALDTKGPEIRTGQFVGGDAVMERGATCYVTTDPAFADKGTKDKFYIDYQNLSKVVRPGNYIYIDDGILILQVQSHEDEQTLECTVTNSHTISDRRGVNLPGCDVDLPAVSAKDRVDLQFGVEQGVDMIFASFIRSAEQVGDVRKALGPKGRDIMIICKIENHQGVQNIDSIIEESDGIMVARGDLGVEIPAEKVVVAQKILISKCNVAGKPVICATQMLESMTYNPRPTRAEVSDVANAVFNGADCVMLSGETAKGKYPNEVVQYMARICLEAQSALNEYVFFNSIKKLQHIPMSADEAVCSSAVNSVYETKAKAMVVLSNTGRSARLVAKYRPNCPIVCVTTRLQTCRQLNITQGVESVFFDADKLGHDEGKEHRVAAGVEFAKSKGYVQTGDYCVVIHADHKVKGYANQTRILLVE
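Kinase-Glo luminescence read after 1 h RT reaction of 0.1 nM LmPK with 0.5 mM PEP and 0.1 mM ADP. Activity scaled between uninhibited and enzyme-free controls.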
Pf growth 96h: P. falciparum growth inhibition at 96 hour, primary screen for plastid delayed-death inhibitors; P. falciparum luciferase reporter growth, 96 h; Potency, µM (top dose mostly 28.7 µM), for the others: top-dose activity change, negative = inhibition, hits mostly inhibitors; 320,000 compounds, 6.9% hits; AID 504834; also: potency is read from the fitted curve at half-maximal effect; % is scaled to controls: 0 for no effect and ±100 for the full control effect
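96 h incubation, 37 C, 5% CO2, of luciferase-reporter P. falciparum-infected RBCs (2% hematocrit, 0.05% parasitemia final) with test compounds; endpoint luminescence.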
Pf growth 48h: inhibits P. falciparum growth in the first generation, 48 h | P. falciparum luciferase growth in erythrocytes, 48 h | Potency, µM (highest dose often 28.7 µM), without a hit: at the top dose activity change, negative = inhibition, usual class: inhibitors | AID 504832 | 310,000 compounds, 5.9% hits; also: potency is read from the fitted curve at half-maximal effect; % is scaled to controls: 0 for no effect and ±100 for the full control effect
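In quantitative HTS format, infected erythrocytes bearing luciferase-reporter parasites were treated for a single generation at 37 C. Luminescence after adding detection reagent served as the growth measure.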
Numbers without * were called inactive; [ ] = remark or other dose. Unless noted, calls follow the shape of the dose curve; as a rule, active = well fitted inhibition curve with a large enough effect; inconclusive = small, poorly fitted or top-dose-only effect, or another doubt; inactive = no such curve, though single readings can be large or run the other way.

`C[S+](C)CC[C@H](N)C(=O)O` gave Pf growth 96h 0% and Pf growth 48h -4%.
Screening CCOC(=O)N1CCN(C(=O)CSCc2ccc(C)cc2)CC1 returned Shiga toxin inh -2, CHX counter -2, LmPK inhibitor -2%, Pf growth 96h 47% and Pf growth 48h 6%.
For CCCCn1c(N)c(N(CC(C)C)C(=O)CC2OC(=O)c3ccccc32)c(=O)[nH]c1=O (stereo not given) the results were Pf growth 96h 7% and Pf growth 48h inconclusive.
`COC/C=C/C1=CC2=CC(=O)C(C)(OC(=O)c3cnc4ccccc4n3)C(=O)C2=CN1CCN1CCOCC1` (stereo not given) gave Shiga toxin inh -3, CHX counter -2, LmPK inhibitor -5%[11.5 µM], Pf growth 96h 9.3µM* and Pf growth 48h inconclusive.
`CC(C)OC(=O)Nc1ccc2c(c1)N(C(=O)CCN(C)C)c1ccccc1CC2` gave Shiga toxin inh 22, CHX counter 0, LmPK inhibitor -1%, Pf growth 96h 6% and Pf growth 48h -22%.
`COc1ccc2[nH]cc(CCNC(=O)C3CCCO3)c2c1` (stereo not given) gave Shiga toxin inh 5, CHX counter 6, LmPK inhibitor 6%, Pf growth 96h 124% and Pf growth 48h -20%.
COc1ccc(/C=C/C(=O)Oc2ccc(/C=N/NC(=O)COc3c(C)cccc3C)cc2)cc1 was read as Shiga toxin inh -8, CHX counter 3, LmPK inhibitor -1%, Pf growth 96h inconclusive and Pf growth 48h inconclusive.
Screening COc1ccc(C(=O)c2c3ccccc3[n+]([O-])n2CCC(N)=O)cc1 returned Pf growth 96h 33% and Pf growth 48h inconclusive.
Screening Cc1cccc(NCc2nc(-c3ccccc3)no2)c1 returned Shiga toxin inh 41, CHX counter 36*, LmPK inhibitor 3% and Pf growth 96h 5%.
CC(C(=O)NCc1ccco1)n1ccc2cc(S(=O)(=O)N3CCCCC3)ccc21 (stereo not given) was read as Shiga toxin inh 10, CHX counter 6, LmPK inhibitor -2%, Pf growth 96h inconclusive and Pf growth 48h inconclusive.
`Oc1ccc(Nc2ncnc3c2oc2ccccc23)cc1` gave Shiga toxin inh 33*, CHX counter 40*, LmPK inhibitor -8%, Pf growth 96h 27% and Pf growth 48h 31%.
CCn1c(SCC(=O)c2cc(C)ccc2C)nc2cc(S(=O)(=O)N3CCOCC3)ccc21 was read as Shiga toxin inh 2, CHX counter 1, LmPK inhibitor 6%, Pf growth 96h 7.4µM* and Pf growth 48h inconclusive.
Screening O=C(Cc1ccc(Br)cc1)Nc1nc2ccccc2[nH]1 returned Shiga toxin inh 22, CHX counter 14*, LmPK inhibitor -2%, Pf growth 96h 2% and Pf growth 48h inconclusive.
`Cc1ccc(N(CC2CO2)S(=O)(=O)c2ccccc2[N+](=O)[O-])cc1` (stereo not given) gave Shiga toxin inh -5, CHX counter -2, LmPK inhibitor -4%, Pf growth 96h 32% and Pf growth 48h 15%.
CC(=O)c1ccc(NC(=O)N2CCN(c3cccc(Cl)c3)CC2)cc1 was read as Shiga toxin inh 39, CHX counter 5, LmPK inhibitor 2%, Pf growth 96h inconclusive and Pf growth 48h 4.7µM*.
COc1cc(NC(=O)C2COc3ccccc3O2)c(OC)cc1Cl (stereo not given) was read as Shiga toxin inh 4, CHX counter -1 and LmPK inhibitor 6%.
`CCn1c(=NC(=O)C2COc3ccccc3O2)sc2c(OC)ccc(OC)c21` (stereo not given) gave Shiga toxin inh 9, CHX counter -4, LmPK inhibitor 8%, Pf growth 96h -13% and Pf growth 48h -22%.
Cn1c(SCc2ccccn2)nnc1-c1cnccn1 was read as Shiga toxin inh 57*, CHX counter 38*, LmPK inhibitor -5%, Pf growth 96h -1% and Pf growth 48h 39%.
For CN(CC(=O)NCCc1ccc(Cl)cc1)S(=O)(=O)c1ccc2c(c1)c(=O)n(C)c(=O)n2C the results were Shiga toxin inh -3, CHX counter -6, LmPK inhibitor -1% and Pf growth 96h 13µM*.
Screening COc1ccc(-c2nc(C#N)c(NCc3ccc(C)cc3)o2)cc1OC returned Shiga toxin inh 51, CHX counter 14, LmPK inhibitor 1%, Pf growth 96h 6% and Pf growth 48h -29%.
Cc1ccc(C)c(/C(O)=C2\C(=O)C(=O)N(CCCN3CCOCC3)C2c2cccnc2)c1 (stereo not given) was read as Shiga toxin inh -10, CHX counter -2, LmPK inhibitor -3%, Pf growth 96h 1.9µM* and Pf growth 48h 15%.
`Cc1ccc(NC(=O)c2ccc(F)cc2)cc1S(=O)(=O)N1CCCCCC1` gave Shiga toxin inh 4, CHX counter -2, LmPK inhibitor -3%, Pf growth 96h inconclusive and Pf growth 48h -16%.
Screening Cc1cc2nccc(-c3ccc(OCCCF)cc3)n2n1 returned Shiga toxin inh -11, CHX counter -2, LmPK inhibitor 10%, Pf growth 96h 20% and Pf growth 48h 16%.
Screening Cc1nnc2sc(SCC(=O)Nc3cccc(Cl)c3)nn2c1=O returned Shiga toxin inh 4, CHX counter 5, LmPK inhibitor 8%, Pf growth 96h inconclusive and Pf growth 48h -23%.
For Cc1ccc(Nc2ncnc3c2cnn3C)cc1 the results were Shiga toxin inh 61*, CHX counter 27*, LmPK inhibitor -2%, Pf growth 96h inconclusive and Pf growth 48h 28%.
`COC(=O)c1ccc(COc2cccc(C)c2C)cc1` gave Shiga toxin inh 84, CHX counter 20, LmPK inhibitor 0%, Pf growth 96h -2% and Pf growth 48h 0%.
`COc1ccc(CNC(=O)Nc2ccc(C)c(C)c2)cc1` gave Shiga toxin inh 32, CHX counter 33*, LmPK inhibitor 0%, Pf growth 96h 10% and Pf growth 48h 0%.
Screening O=C(Nc1ccc(Cl)cc1)NC1CCCCNC1=O (stereo not given) returned Shiga toxin inh 46*, CHX counter 28*, LmPK inhibitor -3%, Pf growth 96h 27% and Pf growth 48h 69%.
For CC(=O)Nc1nonc1NC(C)=O the results were Shiga toxin inh -17, CHX counter -3, LmPK inhibitor 2%, Pf growth 96h 25% and Pf growth 48h 4%.
Screening O=C(Cc1ccccc1)N1CCC(c2ccccc2)C1 (stereo not given) returned Shiga toxin inh 80*, CHX counter 28*, LmPK inhibitor 8%, Pf growth 96h -19% and Pf growth 48h 186%.
